Experimental findings from PubChem BioAssay (NCI) are described below.

Among the test systems are SK-MEL-2 melanoma; SN12C renal; UO-31 renal; TK-10 renal; ACHN renal; A498 renal; CCRF-CEM leukemia; MOLT-4 leukemia; RPMI-8226 leukemia; OVCAR-5 ovarian; OVCAR-4 ovarian; SK-OV-3 ovarian; IGROV1 ovarian; OVCAR-3 ovarian; HS 578T breast; NCI/ADR-RES ovarian; CAKI-1 renal; SR leukemia; OVCAR-8 ovarian; EKVX NSCLC.
Assay in all cases: NCI-60 one-dose screen, 48 h (100 = growth as untreated, 0 = no growth, -100 = all killed)
Conditions in all cases: 10 µM unless noted

Molecules are shown by their SMILES. This is part of a sample that, as a whole, favours compounds with a hit. Of some 83,000 tested, about 20% had one in any assay.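 For each line, cells grew in 96-well plates with the test compound present at a single concentration for 48 hours.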 Unmarked numbers belong to inactive results. Activity calls are given as the source filed them. How the source made its calls: active means growth percent below 10; inactive means the rest.

In the case of `COc1ccc(-n2nc(C(=O)Nc3ccc(F)cc3)nc2-c2cc(OC)c(OC)c(OC)c2)cc1`, the growth with SK-MEL-2 melanoma was 102%; with SN12C renal it was 92.4%; with UO-31 renal, 51.6%; in the assay on TK-10 renal it was 112%; in the assay on ACHN renal, 89.8%; in the assay with A498 renal it was 66.6%. Also, the growth was 83.2% with CCRF-CEM leukemia; 69.9% with MOLT-4 leukemia; 96.8% with RPMI-8226 leukemia; 97.8% in the assay with OVCAR-5 ovarian; 90.5% with OVCAR-4 ovarian; 94.8% in the assay on SK-OV-3 ovarian. Also, the growth was 98.1% in the assay on IGROV1 ovarian, 92.4% with OVCAR-3 ovarian, 89.3% in the assay on HS 578T breast and 85% in the assay on NCI/ADR-RES ovarian.
Turning to `CCS(=O)(=O)Nc1cccc(Nc2c3cccc(C)c3nc3c(C)cccc23)c1OC`, the growth was 51.4% in the assay with SK-MEL-2 melanoma; 12.5% in the assay on SN12C renal; 10.7% in the assay on UO-31 renal; 29.2% in the assay on TK-10 renal; -1.64% (active) in the assay with ACHN renal; 10.7% in the assay with CAKI-1 renal. Further, the growth in the assay on MOLT-4 leukemia was -12.8% (active); in the assay with SR leukemia, 5.24% (active); with RPMI-8226 leukemia it was 15.8%; in the assay on OVCAR-8 ovarian, 24%; with OVCAR-5 ovarian, 21%; in the assay with OVCAR-4 ovarian, 83.5%. For the same compound, the growth in the assay with SK-OV-3 ovarian was 30.6%; in the assay on IGROV1 ovarian, 36.2%; in the assay with OVCAR-3 ovarian it was 47.2%; with HS 578T breast, 61.2%; in the assay with NCI/ADR-RES ovarian, 41.7%.
Regarding `O=[N+]([O-])c1ccc(Sc2nc(Cl)nc(NC3CCCC3)n2)cc1`, the growth is -91.7% [100 µM] (active) in the assay with SK-MEL-2 melanoma; -88.9% [100 µM] (active) in the assay on SN12C renal; -83.7% [100 µM] (active) in the assay with UO-31 renal; -96.7% [100 µM] (active) in the assay on TK-10 renal; -100% [100 µM] (active) in the assay on ACHN renal; -91.4% [100 µM] (active) in the assay with CAKI-1 renal. Besides, the growth in the assay with A498 renal is -94.2% [100 µM] (active); in the assay with MOLT-4 leukemia it was -30.1% [100 µM] (active); in the assay on SR leukemia it was -28.3% [100 µM] (active); in the assay with RPMI-8226 leukemia, -7.18% [100 µM] (active); in the assay with OVCAR-5 ovarian, -90.5% [100 µM] (active); in the assay on OVCAR-4 ovarian it was -100% [100 µM] (active). In addition, the growth in the assay with SK-OV-3 ovarian is -100% [100 µM] (active); with IGROV1 ovarian it was -67.8% [100 µM] (active); in the assay with OVCAR-3 ovarian, -100% [100 µM] (active); in the assay on HS 578T breast it was 11.7% [100 µM]; in the assay on NCI/ADR-RES ovarian, -49.1% [100 µM] (active).
As to `COc1ccc(-c2cc(-c3cc4ccccc4oc3=O)n(-c3ccccc3)n2)cc1`, the growth in the assay on EKVX NSCLC is 67.5%; with SN12C renal, 67%; in the assay on TK-10 renal it was 141%; in the assay with ACHN renal, 73.2%; in the assay with CAKI-1 renal, 97.1%; in the assay on A498 renal, 91.3%. Moreover, the growth in the assay with CCRF-CEM leukemia was 94.5%; in the assay on RPMI-8226 leukemia, 86.4%; with OVCAR-5 ovarian it was 91.1%; in the assay with OVCAR-4 ovarian, 13.2%; in the assay with SK-OV-3 ovarian it was 76.7%; in the assay on IGROV1 ovarian, 14%. The growth in the assay on OVCAR-3 ovarian was 68.2%; with HS 578T breast, 66.4%; with NCI/ADR-RES ovarian, 69.5%.
As for `COc1ccc(N=C2CSc3nnc(-c4cc(F)c(Cl)cc4Cl)n3N2)cc1`, the growth in the assay with SK-MEL-2 melanoma was 25.8%; in the assay with SN12C renal, 7.26% (active); in the assay with UO-31 renal, -69.5% (active); in the assay on TK-10 renal it was -48.1% (active); in the assay on ACHN renal, -26.2% (active); in the assay on CAKI-1 renal it was -11.2% (active). For the same compound, the growth is -24.4% (active) in the assay with CCRF-CEM leukemia; -4.82% (active) in the assay on MOLT-4 leukemia; -23.5% (active) with RPMI-8226 leukemia; 6.26% (active) in the assay on OVCAR-8 ovarian; -20.5% (active) in the assay with OVCAR-5 ovarian; -59.2% (active) with OVCAR-4 ovarian. The growth in the assay with SK-OV-3 ovarian is -42.3% (active); in the assay on IGROV1 ovarian, -45.1% (active); in the assay with OVCAR-3 ovarian it was -74% (active); in the assay on HS 578T breast, -43.8% (active); with NCI/ADR-RES ovarian it was 9.18% (active).
Take `COc1cc(OC)c(C(=O)/C=C/c2cccc(OC(C)=O)c2)cc1CC=C(C)C`: the growth in the assay with EKVX NSCLC was 107%; in the assay with SN12C renal it was 62.1%; in the assay with TK-10 renal, 162%; in the assay with ACHN renal it was 74.9%; in the assay with CAKI-1 renal, 241%; in the assay with A498 renal it was 120%. The growth in the assay on CCRF-CEM leukemia is 9.5% (active); in the assay on MOLT-4 leukemia it was 32%; in the assay with RPMI-8226 leukemia it was 7.53% (active); in the assay with OVCAR-5 ovarian, 107%; in the assay on OVCAR-4 ovarian, 75.1%; in the assay with SK-OV-3 ovarian it was 102%. The growth was 59.2% in the assay with IGROV1 ovarian, 37.7% in the assay on OVCAR-3 ovarian, 99% in the assay on HS 578T breast and 72% in the assay with NCI/ADR-RES ovarian.
Consider `O=C1OCC2=C1C(c1ccccc1)c1cc3c(cc1N2CCO)CCC3` (centres undefined), for which the growth was 17.1% in the assay with SK-MEL-2 melanoma; 23.2% with SN12C renal; 38.1% with UO-31 renal; 54.5% in the assay with TK-10 renal; 29.7% in the assay with ACHN renal; 26.7% in the assay with CAKI-1 renal. The growth is 23.9% in the assay on RPMI-8226 leukemia; 36.5% with OVCAR-8 ovarian; 26.1% in the assay with OVCAR-5 ovarian; -20.7% (active) in the assay on SK-OV-3 ovarian; 12.4% in the assay with IGROV1 ovarian; -21.6% (active) with OVCAR-3 ovarian. For the same compound, the growth in the assay on HS 578T breast is 3.94% (active); with NCI/ADR-RES ovarian, -70.4% (active).
Consider `NNc1ccc(S(N)(=O)=O)cc1`, for which the growth in the assay on EKVX NSCLC was 103%; in the assay on UO-31 renal, 91.6%; in the assay with ACHN renal, 105%; in the assay with CAKI-1 renal, 97.8%; in the assay on CCRF-CEM leukemia, 9.37% (active); with MOLT-4 leukemia it was 102%. Moreover, the growth was 82.4% with RPMI-8226 leukemia; 102% in the assay with OVCAR-5 ovarian; 110% in the assay with OVCAR-4 ovarian; 104% in the assay with SK-OV-3 ovarian; 110% in the assay with IGROV1 ovarian; 111% in the assay with OVCAR-3 ovarian. In addition, the growth in the assay with HS 578T breast was 110%; with NCI/ADR-RES ovarian, 94.2%.
In the case of `O=C1c2cccc3cccc(c23)C(=O)N1CCCCCCCCCCN1C(=O)c2cccc3cccc(c23)C1=O`, the growth in the assay with SK-MEL-2 melanoma is 93.6%; with SN12C renal, 100%; in the assay with UO-31 renal it was 99.4%; with TK-10 renal, 121%; with ACHN renal, 96.2%; in the assay with CAKI-1 renal, 98%. Moreover, the growth in the assay on A498 renal was 105%; in the assay with MOLT-4 leukemia, 107%; in the assay with SR leukemia, 96.8%; with RPMI-8226 leukemia, 108%; in the assay with OVCAR-8 ovarian, 104%; in the assay on OVCAR-5 ovarian, 106%. Moreover, the growth is 95% in the assay on OVCAR-4 ovarian; 105% with SK-OV-3 ovarian; 110% in the assay with IGROV1 ovarian; 109% in the assay with OVCAR-3 ovarian; 99.1% with HS 578T breast; 110% in the assay with NCI/ADR-RES ovarian.
